According to PubChem BioAssay AID1423 (NMMLSC, 2008):
Hit rate of the full screen: of about 220,000 compounds, about 750 (0.34%) were called active. Many of the other results were omitted from the sample, so actives are more common in it than they were. Unmarked numbers belong to inactive results. No stated cut-off is given here; in the data, active means response below about 60% or above about 140%; inactive means in between.

biological target: Guanine nucleotide-binding protein G(o) subunit alpha (Homo sapiens) (UniProt P09471); assay: RGS8-Galphao binding modulators, primary screen, biochemical, multiplexed bead flow cytometry (AID 1423); settings: at 10 µM, actives lie on both sides;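 further: Galphao activated as the GDP aluminium fluoride complex binding bead-coupled RGS8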
Sequence (P09471 whole entry, looked up): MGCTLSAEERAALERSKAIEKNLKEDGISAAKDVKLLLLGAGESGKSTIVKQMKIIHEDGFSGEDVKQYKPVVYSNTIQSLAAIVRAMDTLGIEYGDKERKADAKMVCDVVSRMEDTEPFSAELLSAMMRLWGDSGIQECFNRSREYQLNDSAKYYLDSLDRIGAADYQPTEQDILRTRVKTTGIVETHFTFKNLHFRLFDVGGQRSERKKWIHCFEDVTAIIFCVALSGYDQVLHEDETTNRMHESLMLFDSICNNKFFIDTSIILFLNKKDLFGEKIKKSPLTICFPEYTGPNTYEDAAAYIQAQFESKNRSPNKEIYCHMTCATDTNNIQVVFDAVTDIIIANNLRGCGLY

| SMILES | response (percent of control binding) |
| --- | --- |
| O=C(COC(=O)CC1CC2CCC1C2)NC(=O)NC1CCCC1 (stereo not given) | 102% |
| O=C1C2C3C=CC(C4CC34)C2C(=O)N1c1nccs1 (stereo not given) | 101% |
| Cc1cc(C)n(CC(O)CN(c2ccccc2)S(=O)(=O)c2ccc3ccccc3c2)n1 (stereo not given) | 15% (active) |
| Cc1ncn2cc(-c3ccc(Cl)cc3Cl)[nH]c(=O)c12 | 102% |
| CCNC(=O)NC(=O)C(C)OC(=O)C1CCN(S(=O)(=O)c2ccccc2F)CC1 (stereo not given) | 106% |
| Cc1noc(C)c1S(=O)(=O)N(C)Cc1ccccc1 | 98% |
| COc1ccc(CC(=O)N/N=C(\C)c2ccccn2)cc1 | 72.6% |
| Cc1cccc(C(=O)NNC(=O)c2cccc([N+](=O)[O-])c2)c1 | 101% |
| Cc1nc(N2CCOCC2)nc2c1CCCC2 | 99.2% |
| CCC(=O)Nc1nc(OC)cc(OC)n1 | 100% |
| COc1ccccc1C(=O)n1nc(-c2ccccc2)nc1N | 101% |
| CCOC(=O)C1=C(c2ccccc2)N=C2SCC(=O)N2C1c1ccc(O)c(OC)c1 (stereo not given) | 144% [activator] (active) |
| Cc1cc2nc(C)n(CCCNC(=O)Nc3ccccc3)c2cc1C | 170% [activator] (active) |
| CCCC(=O)n1nc(-c2ccccc2)nc1N | 20.9% (active) |
| COc1ccc(C(=O)COC(=O)COc2ccc(C)c(C)c2)cc1 | 102% |
| O=C(Cc1c[nH]c2ccccc12)OCCOC(=O)Cc1c[nH]c2ccccc12 | 101% |
| CCCCCN(C(=O)NC(=O)Nc1cccc(C)c1C)S(C)(=O)=O | 102% |
| O=C(Cn1nnc(N2CCCCC2)n1)c1ccc(Cl)c(Cl)c1 | 97.6% |
| CCn1c(CSCc2c(Cl)cccc2Cl)n[nH]c1=S | 55.5% (active) |
| CC(=O)c1cccc(-n2nnnc2SCC(=O)NNC(=O)C2CCCCC2)c1 | 91.2% |

| SMILES | response (percent of control binding) |
| --- | --- |
| Cc1ccc(C(=O)C(=S)N2CCOCC2)cc1 | 110% |
| O=S(=O)(c1ccccc1)N(CC(O)CN1CCCCC1)c1ccccc1 (stereo not given) | 101% |
| Cc1nc2cc(NC(=O)NC3CC3)ccc2n1C | 103% |
| COC(=O)C1=C(C)NC(=O)/C1=C/c1ccc(CNS(=O)(=O)c2ccc(C)cc2)o1 | 91% |
| Cc1ccc(N(CC(O)CN2CCCC2)S(=O)(=O)c2ccccc2)cc1 (stereo not given) | 97.6% |
| Cc1ccc(OCC(O)CN2CCN(CC(O)COc3ccc(C)cc3Cl)CC2)c(Cl)c1 (stereo not given) | 165% [activator] (active) |
| Cc1onc(-c2ccc(Cl)cc2)c1-c1ccnn1S(=O)(=O)c1ccc(Cl)cc1 | 98.9% |
| O=C(CN1CCOCC1)Nc1ccccc1 | 145% [activator] (active) |
| C=CCNC(=O)COC(=O)c1ccccc1C(=O)N(C)C1CCCCC1 | 103% |
| O=C(COC(=O)c1ccc[nH]c1=O)Nc1ccc2c(c1)OC(F)(F)O2 | 104% |
| O=C(COC(=O)/C=C/c1ccc2c(c1)OCO2)NC1CCS(=O)(=O)C1 (stereo not given) | 99.8% |
| Cn1cc(CCC(=O)N2CCCC(C(=O)c3ccc(C(C)(C)C)cc3)C2)cn1 (stereo not given) | 98.1% |
| COc1cccc(C(=O)NNC(=O)c2ccccc2Br)c1 | 107% |
| Cc1nnc(-c2ccc(Oc3ccc(C)c(C)c3)c([N+](=O)[O-])c2)o1 | 99.2% |
| O=C(COC(=O)/C(=C/c1cccs1)c1cccs1)NCc1ccccc1Cl | 85.8% |
| COc1cc(/C=C(/NC(=O)c2ccc(Cl)cc2Cl)C(=O)O)cc(OC)c1OC | 75.5% |
| COc1ccc(CNC(=O)C2CCC(CNc3c(N4CCOCC4)c(=O)c3=O)CC2)cc1 (stereo not given) | 103% |
| Cc1ccc(C(=O)NCC(=O)O)s1 | 102% |
| O=C1CCC/C(=N\NC(=O)NC2CCCCC2)C1 | 100% |
| CCOC(=O)NNc1cc(C(F)(F)F)ccn1 | 133% |

| SMILES | response (percent of control binding) |
| --- | --- |
| O=C(COc1nc2ccccc2nc1N1CCOCC1)NCC(F)(F)F | 86% |
| O=C(CSc1nnc2n1CCCN2)c1ccccc1 | 104% |
| Cc1ccc2c(N)c(C(=O)c3ccccc3)sc2n1 | 104% |
| COc1ccc(CC(=O)n2nc(-c3cccnc3)nc2N)cc1 | 101% |
| COc1ccc(N2C(=O)CNC2=S)cc1 | 102% |
| Cc1ccc(/C=N/NC(=O)CSc2ccccn2)o1 | 101% |
| CCOC(=O)c1c(/N=C/C2C(=O)CC(C)(C)CC2=O)sc(C)c1C | 113% |
| COc1ccc(NC(=S)NCC2CCN(c3ccc(OC)cc3)C2)cc1 (stereo not given) | 97.5% |
| CC(NC(=O)C1CCC(CNc2c(N3CCOCC3)c(=O)c2=O)CC1)c1ccccc1 (stereo not given) | 99.7% |
| Clc1ccc2nc(-c3ccccc3)nc(C(Cl)Cl)c2c1 | 94.2% |
| Cc1ccc(N2C(=O)C3C(c4ccccc4)(C2=O)C3(c2ccccc2)c2ccccc2)cc1 (stereo not given) | 23.3% (active) |
| Cc1cc(C)cc(N(C(C)C(=O)Nc2c(C)n(C)n(-c3ccccc3)c2=O)S(C)(=O)=O)c1 (stereo not given) | 104% |
| CCOC(=O)N1CCN(C(=O)COc2ccc(Cl)cc2C)CC1 | 101% |
| O=C(Cn1nnc(-c2ccccc2)n1)N/N=C/c1ccc(-c2ccc(Cl)cc2)o1 | 101% |
| Cc1c(C(=O)Nc2ccccc2Cl)oc2ccc(S(=O)(=O)N3CCC4(CC3)OCCO4)cc12 | 105% |
| Cn1c(=NC(=O)C2CC2)sc2cc(F)cc(F)c21 | 96.6% |
| O=C1CCC(=O)N(O)CCCCCNC(=O)CCC(=O)N(O)CCCCCNC(=O)CCC(=O)N(O)CCCCCN1 | 55.9% (active) |
| COc1ccccc1-n1cn[nH]c1=S | 102% |
| COc1ccc(-c2onc(C)c2-c2ccc3c(c2)OCCO3)c(O)c1 | 101% |
| Cc1ccc(-n2c(O)c(C=Nc3ccc(S(=O)(=O)Nc4ncccn4)cc3)c3ccccc3c2=O)cc1C | 102% |
